# In PubChem BioAssay (NCI):
# Compounds without any hit were thinned out: in the full panel of roughly 83,000, 20% have a hit.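 Assay: single dose, 48 h. Readout: percent growth (0 = no net growth; negative = cell death). Active: <10.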 Unmarked numbers belong to inactive results. Active and inactive are the calls of the source.
# What was measured:
# Test in all cases: NCI-60 one-dose screen, 48 h (100 = growth as untreated, 0 = no growth, -100 = all killed)
# Conditions in all cases: 10 µM unless noted
# [1] = test system: DU-145 prostate
# [2] = test system: K-562 leukemia
# [3] = test system: MALME-3M melanoma
# [4] = test system: MDA-MB-231 breast
# [5] = test system: RXF 393 renal
# [6] = test system: SF-268 CNS
# [7] = test system: SF-295 CNS
# [8] = test system: SF-539 CNS
# [9] = test system: UACC-257 melanoma
# [10] = test system: M14 melanoma
# [11] = test system: HCT-15 colon
# [12] = test system: HT29 colon
# [13] = test system: SNB-75 CNS
# [14] = test system: SNB-19 CNS
# [15] = test system: U251 CNS
# [16] = test system: PC-3 prostate
# [17] = test system: SK-MEL-5 melanoma
# [18] = test system: UACC-62 melanoma
# [19] = test system: SK-MEL-28 melanoma
Compound,growth [1],growth [2],growth [3],growth [4],growth [5],growth [6],growth [7],growth [8],growth [9],growth [10],growth [11],growth [12],growth [13],growth [14],growth [15],growth [16],growth [17],growth [18],growth [19]
Cc1cc(C)n(Cc2cc(C(C)(C)C)cc(C(C)(C)C)c2)c(=O)c1C#N,103%,88.1%,82.4%,82.5%,101%,94.8%,85.9%,90.8%,102%,89.8%,86.8%,99.4%,96.1%,95.8%,97.9%,79%,90.7%,72.8%,102%
CN1CCN(c2nc(-c3csc(-c4cccs4)n3)cc3ccccc23)CC1,55.8%,-35.9% (active),70.4%,41.6%,40.3%,49.6%,83%,86.7%,21.6%,-44.9% (active),7.33% (active),-27.3% (active),54.5%,66.1%,28.8%,39.8%,43.7%,33.6%,68.9%
COc1cc(-c2c(C#N)c(-c3cccs3)nc3c2c(-c2ccccc2)nn3-c2ccccc2)ccc1O,85.6%,66.2%,87.2%,87.8%,94.4%,80.4%,98.2%,93.5%,81.3%,89.3%,73.5%,74.8%,79.8%,98.9%,78.3%,66%,94.9%,83.5%,96.1%
O=C(/C=C/c1cccc2ccccc12)Nc1ncc(Cc2ccccc2)s1,21.2%,8.6% (active),21.7%,25%,-10% (active),50.8%,-40.1% (active),-24.4% (active),60.8%,-21.3% (active),12.2%,14.1%,-17.2% (active),9.85% (active),1.44% (active),30.3%,10.6%,15.9%,44.1%
C/C(=C(/c1ccccc1)c1ccc(N2C(=O)c3cccc4c(NCc5ccccc5)ccc(c34)C2=O)cc1)c1ccccc1,101%,85.8%,96.3%,96.1%,112%,102%,96.2%,98.6%,106%,89.1%,103%,112%,94.6%,96.8%,99.5%,82.1%,99.3%,80.3%,107%
Cc1cc2nc3c4cc(O)ccc4n(CCN(C)C)c3nc2cc1C,6.38% (active),7.53% (active),-61.6% (active),-5.62% (active),-54% (active),9.22% (active),-19.8% (active),-13.1% (active),-15.1% (active),-33.7% (active),-29.3% (active),1.97% (active),-5.77% (active),2.18% (active),3.44% (active),6.53% (active),-27.4% (active),-49.5% (active),-8.23% (active)
CN1CCN(c2ccc3nc(-c4[nH]ncc4Nc4ncnc5[nH]ccc45)[nH]c3c2)CC1,7.18% (active),7.3% (active),-16.6% (active),-13% (active),-71.7% (active),-9.53% (active),-1.58% (active),-43.6% (active),11.7%,3.42% (active),4.21% (active),7.01% (active),-52.7% (active),2.27% (active),7.05% (active),11.7%,-13% (active),1.28% (active),-11.3% (active)
CC1(C)CC[C@]2(CO)CC[C@]3(C)C(=CC[C@@H]4[C@@]5(C)CC[C@H](NCO)C(C)(C)[C@@H]5CC[C@]43C)[C@@H]2C1,-49.9% (active),-36.8% (active),-76.3% (active),-80% (active),-88% (active),63.1%,-30.5% (active),-18.5% (active),10.5%,-53% (active),-76.1% (active),-43.2% (active),-2.38% (active),17.8%,-79.4% (active),7.13% (active),-2.6% (active),-73% (active),60.8%
C=COCCCCCCCCCCCCCCCCCC,106%,119%,109%,90.4%,119%,101%,118%,96.4%,92.2%,113%,114%,102%,122%,96.9%,106%,84.5%,112%,88.6%,104%
C#CCN=C[C@]12CC[C@@H](C(=C)C)[C@@H]1[C@H]1CC[C@@H]3[C@@]4(C)CCC(=O)C(C)(C)[C@@H]4CC[C@@]3(C)[C@]1(C)CC2,67.9%,28.1%,81.8%,83.8%,80.3%,71.3%,68.5%,80.2%,55.6%,63.1%,53.2%,55.7%,120%,79%,62.1%,24.5%,25.3%,37.7%,81.6%
N#CC1=C(N)Oc2c(c(N)nn2-c2ccccc2)C1c1ccc(Cl)cc1Cl (centres undefined),105%,89.6%,104%,97.4%,109%,92%,106%,94.3%,104%,96.7%,100%,115%,73.2%,95.2%,91.6%,94.5%,101%,88.7%,104%
CC(C)/C=C/CC[C@](C)(O)[C@H]1CC[C@]2(C)[C@@H]1CC[C@@H]1[C@@]3(C)C/C(=C/c4cccc(C(F)(F)F)c4)C(=O)C(C)(C)[C@@H]3CC[C@]12C,96.8%,86.2%,100%,88.9%,105%,93.3%,101%,97.6%,95.2%,91.5%,90.6%,97.3%,62.8%,92.2%,92.6%,79.5%,97.6%,81.8%,105%
CC1(C)NCCC[C@]2(C)[C@H]3CC[C@@H]4[C@H]5[C@H](C(=O)/C=C/c6ccccn6)CC[C@]5(CO)CC[C@@]4(C)[C@]3(C)CC[C@@H]12,67.7%,-2.17% (active),73.6%,71.1%,56.7%,78.7%,88.8%,86.1%,64%,61.1%,-4.7% (active),-13.5% (active),105%,77.6%,-21.6% (active),22.2%,56.3%,72.8%,88.3%
Cc1ccc(S(=O)(=O)Nc2ccc(-c3cc(-c4cccc(F)c4)c(C#N)c(N)n3)cc2)cc1,49.4%,2.53% (active),44.4%,20.6%,-18.2% (active),47%,78.9%,24%,41.9%,-8.83% (active),-23.3% (active),-7.07% (active),-11.7% (active),51.4%,22.6%,18.6%,28.4%,-6.88% (active),-33.3% (active)
COc1ccc(OCC(CO)N2CCN(c3ccccc3)CC2)cc1 (centres undefined),111%,126%,82.7%,97%,119%,95.8%,101%,98.5%,96.1%,99.8%,102%,98.2%,97.4%,96.6%,97.3%,84.6%,104%,97.2%,103%
CCN1CCN(C(=O)[C@@]2(C)CC[C@]3(C)CC[C@]4(C)C(=CC(=O)[C@@H]5[C@@]6(C)CC[C@H](OC7C[C@@H](O)[C@@H](O)C(C)O7)C(C)(C)[C@@H]6CC[C@]54C)[C@@H]3C2)CC1 (some centres undefined),2.94% (active),8.78% (active),2.56% (active),6.15% (active),60.4%,24.2%,-78% (active),-59.2% (active),14.8%,-55.2% (active),34.2%,1.72% (active),86.7%,39%,10.3%,42.1%,-5.54% (active),-69.3% (active),-7.89% (active)
